# According to PMC7862700, “An all-to-all approach to the identification of sequence-specific readers for epigenetic DNA modifications on cytosine”:
# Experiments:
# Assay in all cases: DAPPL (digital affinity profiling via proximity ligation, sequencing); 10 mM Tris-HCl pH 7.5, 50 mM NaCl, 1 mM DTT, 4% glycerol, room temperature, 30 min; GST-TFs on glutathione beads, 16-mer random dsDNA library, 0.1% formaldehyde crosslink after washing; high values mean tight binding
# Details in all cases: protein: recombinant; tags: N-terminal GST; dsDNA, one strand shown
# FLI1 = target: T1, FLI1 (Homo sapiens, UniProt Q01543 1-452)
# T1 sequence: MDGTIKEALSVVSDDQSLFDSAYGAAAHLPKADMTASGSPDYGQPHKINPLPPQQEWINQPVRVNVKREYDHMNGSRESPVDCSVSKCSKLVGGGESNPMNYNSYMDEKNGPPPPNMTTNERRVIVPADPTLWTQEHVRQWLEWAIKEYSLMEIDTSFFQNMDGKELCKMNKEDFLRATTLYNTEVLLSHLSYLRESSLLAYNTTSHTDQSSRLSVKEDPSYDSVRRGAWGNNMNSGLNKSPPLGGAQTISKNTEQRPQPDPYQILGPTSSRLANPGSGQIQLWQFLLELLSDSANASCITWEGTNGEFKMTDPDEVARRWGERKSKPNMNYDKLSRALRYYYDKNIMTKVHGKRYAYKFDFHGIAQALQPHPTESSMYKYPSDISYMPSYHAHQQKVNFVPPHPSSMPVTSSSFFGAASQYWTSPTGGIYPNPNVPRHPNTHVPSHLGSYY
# In short: (§1)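 Pools were built from human transcription factors expressed in yeast as GST fusions, captured on glutathione beads and DNA-barcoded, along with a tag-only sample. Incubation with 200 nmole of a 16-mer random double-stranded DNA library lasted 30 min at room temperature in Tris/NaCl/DTT/glycerol buffer, and was followed by washing, 0.1% formaldehyde crosslinking, proximity ligation, PCR amplification and Illumina NextSeq500 sequencing. Binding signal is the quotient of each hexamer's read frequency for a factor and its frequency for the tag-only sample.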
# ELK1 = target: T2, ELK1 (Homo sapiens, UniProt P19419 1-428)
# T2 sequence: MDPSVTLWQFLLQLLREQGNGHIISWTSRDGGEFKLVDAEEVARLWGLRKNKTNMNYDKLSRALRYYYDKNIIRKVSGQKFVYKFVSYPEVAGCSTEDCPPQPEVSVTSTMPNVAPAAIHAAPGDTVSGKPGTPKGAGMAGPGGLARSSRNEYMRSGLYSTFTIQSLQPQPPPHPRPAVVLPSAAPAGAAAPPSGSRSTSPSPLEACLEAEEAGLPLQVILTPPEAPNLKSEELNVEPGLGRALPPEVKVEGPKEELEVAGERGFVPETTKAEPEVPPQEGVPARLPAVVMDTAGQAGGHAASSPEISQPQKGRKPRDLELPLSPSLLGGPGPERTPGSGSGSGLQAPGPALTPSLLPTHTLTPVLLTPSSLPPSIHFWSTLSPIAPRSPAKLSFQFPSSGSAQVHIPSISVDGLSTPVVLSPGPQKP
# In short: as §1
# GABPA = target: T3, GABPA (Homo sapiens, UniProt Q06546 1-454)
# T3 sequence: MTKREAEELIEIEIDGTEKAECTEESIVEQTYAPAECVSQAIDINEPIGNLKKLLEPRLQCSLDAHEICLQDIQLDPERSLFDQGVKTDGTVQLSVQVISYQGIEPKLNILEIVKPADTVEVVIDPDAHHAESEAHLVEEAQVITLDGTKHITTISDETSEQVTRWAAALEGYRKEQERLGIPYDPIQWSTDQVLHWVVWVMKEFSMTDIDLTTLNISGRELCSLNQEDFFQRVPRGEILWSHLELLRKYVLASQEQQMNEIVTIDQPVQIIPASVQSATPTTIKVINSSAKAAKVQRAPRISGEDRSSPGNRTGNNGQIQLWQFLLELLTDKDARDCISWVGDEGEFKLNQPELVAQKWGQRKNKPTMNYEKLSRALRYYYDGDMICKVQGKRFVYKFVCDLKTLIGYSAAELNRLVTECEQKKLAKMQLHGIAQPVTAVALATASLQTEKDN
# In short: as §1
# ERG = target: T4, ERG (Homo sapiens, UniProt P11308 1-479)
# T4 sequence: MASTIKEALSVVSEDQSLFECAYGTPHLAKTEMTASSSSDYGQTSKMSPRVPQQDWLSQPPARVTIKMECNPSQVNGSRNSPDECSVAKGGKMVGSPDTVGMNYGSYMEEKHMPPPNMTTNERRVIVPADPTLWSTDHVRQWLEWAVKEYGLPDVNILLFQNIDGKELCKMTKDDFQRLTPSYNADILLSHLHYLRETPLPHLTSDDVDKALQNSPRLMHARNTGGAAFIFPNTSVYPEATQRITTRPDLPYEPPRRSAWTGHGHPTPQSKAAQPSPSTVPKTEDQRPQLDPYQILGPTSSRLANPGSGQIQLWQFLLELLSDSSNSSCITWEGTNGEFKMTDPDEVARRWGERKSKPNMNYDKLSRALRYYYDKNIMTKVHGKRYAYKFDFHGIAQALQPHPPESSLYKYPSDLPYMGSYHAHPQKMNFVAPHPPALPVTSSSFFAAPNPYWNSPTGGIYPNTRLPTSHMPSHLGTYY
# In short: as §1
# ELF1 = ELF1 (Homo sapiens, UniProt P32519 1-619)
# In short: as §1
# EHF = target: T5, EHF (Homo sapiens, UniProt Q9NZC4 1-300)
# T5 sequence: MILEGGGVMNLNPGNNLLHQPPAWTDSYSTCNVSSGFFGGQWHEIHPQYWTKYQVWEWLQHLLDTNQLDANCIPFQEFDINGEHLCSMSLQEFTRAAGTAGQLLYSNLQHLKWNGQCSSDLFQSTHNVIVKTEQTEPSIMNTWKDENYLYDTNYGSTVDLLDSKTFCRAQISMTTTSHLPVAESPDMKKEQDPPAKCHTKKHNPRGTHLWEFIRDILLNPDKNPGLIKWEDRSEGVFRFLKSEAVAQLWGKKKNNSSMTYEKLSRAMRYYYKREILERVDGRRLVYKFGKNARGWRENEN
# In short: as §1
# SPI1 = SPI1 (Homo sapiens, UniProt P17947 1-270)
# In short: as §1
# SPIB = SPIB (Homo sapiens, UniProt Q01892 1-262)
# In short: as §1
# ELK3 = target: T6, ELK3 (Homo sapiens, UniProt P41970 1-407)
# T6 sequence: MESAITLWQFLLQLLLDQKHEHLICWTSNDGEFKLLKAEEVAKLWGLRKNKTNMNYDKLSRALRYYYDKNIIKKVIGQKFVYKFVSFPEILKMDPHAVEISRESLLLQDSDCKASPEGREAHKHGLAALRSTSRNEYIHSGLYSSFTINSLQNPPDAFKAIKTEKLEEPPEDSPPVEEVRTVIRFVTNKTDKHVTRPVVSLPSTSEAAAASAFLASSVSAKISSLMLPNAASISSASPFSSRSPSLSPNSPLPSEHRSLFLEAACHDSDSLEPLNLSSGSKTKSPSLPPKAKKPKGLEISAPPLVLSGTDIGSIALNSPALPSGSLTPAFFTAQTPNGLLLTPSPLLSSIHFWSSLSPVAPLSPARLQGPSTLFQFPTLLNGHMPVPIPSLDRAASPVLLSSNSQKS
# In short: as §1
# FEV = target: T7, FEV (Homo sapiens, UniProt Q99581 1-238)
# T7 sequence: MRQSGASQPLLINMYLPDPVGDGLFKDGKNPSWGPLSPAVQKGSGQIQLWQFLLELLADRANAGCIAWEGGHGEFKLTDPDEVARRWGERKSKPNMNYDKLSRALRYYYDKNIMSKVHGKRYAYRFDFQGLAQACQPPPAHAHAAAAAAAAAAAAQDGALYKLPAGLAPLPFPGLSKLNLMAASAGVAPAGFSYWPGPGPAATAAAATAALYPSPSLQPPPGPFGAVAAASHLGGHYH
# In short: as §1
# ETV5 = ETV5 (Homo sapiens, UniProt P41161 1-510)
# In short: as §1
# SPIC = target: T8, SPIC (Homo sapiens, UniProt Q8N5J4 1-248)
# T8 sequence: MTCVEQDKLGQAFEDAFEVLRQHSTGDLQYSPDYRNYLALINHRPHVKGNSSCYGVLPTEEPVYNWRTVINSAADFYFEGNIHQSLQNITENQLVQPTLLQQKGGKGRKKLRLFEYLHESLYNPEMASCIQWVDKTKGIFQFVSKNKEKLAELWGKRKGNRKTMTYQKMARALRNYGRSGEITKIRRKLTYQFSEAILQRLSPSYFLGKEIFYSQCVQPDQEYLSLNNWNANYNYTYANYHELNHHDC
# In short: as §1
# ELF4 = ELF4 (Homo sapiens, UniProt Q99607 1-663)
# In short: as §1
# ELK4 = target: T9, ELK4 (Homo sapiens, UniProt P28324-2 1-405)
# T9 sequence: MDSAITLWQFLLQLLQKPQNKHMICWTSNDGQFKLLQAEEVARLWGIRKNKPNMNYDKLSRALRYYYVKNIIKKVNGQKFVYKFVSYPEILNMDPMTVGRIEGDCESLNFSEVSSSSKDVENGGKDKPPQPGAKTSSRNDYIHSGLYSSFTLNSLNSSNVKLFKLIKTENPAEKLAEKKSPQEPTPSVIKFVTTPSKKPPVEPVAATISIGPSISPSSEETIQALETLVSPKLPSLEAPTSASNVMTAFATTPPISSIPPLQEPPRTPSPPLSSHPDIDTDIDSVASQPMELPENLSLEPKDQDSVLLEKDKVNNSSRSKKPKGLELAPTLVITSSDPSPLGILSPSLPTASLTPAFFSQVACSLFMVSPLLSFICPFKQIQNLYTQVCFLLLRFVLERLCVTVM
# In short: as §1
# ETV2 = target: T10, ETV2 (Homo sapiens, UniProt O00321 1-342)
# T10 sequence: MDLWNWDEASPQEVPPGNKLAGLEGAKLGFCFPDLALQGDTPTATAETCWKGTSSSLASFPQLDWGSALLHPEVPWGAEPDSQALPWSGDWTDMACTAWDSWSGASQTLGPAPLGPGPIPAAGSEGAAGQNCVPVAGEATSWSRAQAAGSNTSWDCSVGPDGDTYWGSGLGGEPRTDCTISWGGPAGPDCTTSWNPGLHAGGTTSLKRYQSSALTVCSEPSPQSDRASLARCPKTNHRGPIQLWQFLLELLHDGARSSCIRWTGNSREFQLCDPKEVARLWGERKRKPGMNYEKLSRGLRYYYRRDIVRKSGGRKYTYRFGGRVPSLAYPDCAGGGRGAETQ
# In short: as §1
# ELF3 = target: T11, ELF3 (Homo sapiens, UniProt P78545 1-371)
# T11 sequence: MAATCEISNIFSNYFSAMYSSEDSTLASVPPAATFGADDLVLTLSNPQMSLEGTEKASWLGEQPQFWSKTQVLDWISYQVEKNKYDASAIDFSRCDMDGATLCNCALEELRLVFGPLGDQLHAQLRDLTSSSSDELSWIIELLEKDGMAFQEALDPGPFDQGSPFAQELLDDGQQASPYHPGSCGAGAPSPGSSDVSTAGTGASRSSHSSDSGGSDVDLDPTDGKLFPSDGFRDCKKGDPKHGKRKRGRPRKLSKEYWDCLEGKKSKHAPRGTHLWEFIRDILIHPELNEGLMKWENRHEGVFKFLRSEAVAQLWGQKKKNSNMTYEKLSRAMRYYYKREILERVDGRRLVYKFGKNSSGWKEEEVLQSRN
# In short: as §1
# ETV1 = ETV1 (Homo sapiens, UniProt P50549 1-477)
# In short: as §1
# Sequence of ETV5 (P41161 whole entry): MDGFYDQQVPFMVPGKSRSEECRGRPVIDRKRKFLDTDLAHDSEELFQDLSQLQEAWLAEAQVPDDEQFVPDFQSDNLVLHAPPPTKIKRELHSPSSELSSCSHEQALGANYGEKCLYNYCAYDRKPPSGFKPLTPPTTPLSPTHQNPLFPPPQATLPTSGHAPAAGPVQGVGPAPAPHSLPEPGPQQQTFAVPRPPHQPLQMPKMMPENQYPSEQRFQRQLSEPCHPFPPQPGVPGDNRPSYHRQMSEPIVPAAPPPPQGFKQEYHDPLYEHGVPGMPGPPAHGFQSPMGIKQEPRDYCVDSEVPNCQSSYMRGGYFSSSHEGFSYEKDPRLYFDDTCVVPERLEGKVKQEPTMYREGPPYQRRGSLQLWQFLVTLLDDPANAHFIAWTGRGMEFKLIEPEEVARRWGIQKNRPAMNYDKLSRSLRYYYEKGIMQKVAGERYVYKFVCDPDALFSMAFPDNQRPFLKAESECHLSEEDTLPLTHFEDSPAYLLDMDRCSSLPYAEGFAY
# Sequence of SPIB (Q01892 whole entry): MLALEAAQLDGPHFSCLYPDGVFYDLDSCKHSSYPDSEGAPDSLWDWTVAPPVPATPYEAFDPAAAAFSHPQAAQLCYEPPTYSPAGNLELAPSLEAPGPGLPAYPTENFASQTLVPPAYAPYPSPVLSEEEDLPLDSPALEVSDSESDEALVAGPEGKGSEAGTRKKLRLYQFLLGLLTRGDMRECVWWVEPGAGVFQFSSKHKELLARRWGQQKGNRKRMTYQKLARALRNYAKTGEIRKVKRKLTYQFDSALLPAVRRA
# Sequence of ETV1 (P50549 whole entry): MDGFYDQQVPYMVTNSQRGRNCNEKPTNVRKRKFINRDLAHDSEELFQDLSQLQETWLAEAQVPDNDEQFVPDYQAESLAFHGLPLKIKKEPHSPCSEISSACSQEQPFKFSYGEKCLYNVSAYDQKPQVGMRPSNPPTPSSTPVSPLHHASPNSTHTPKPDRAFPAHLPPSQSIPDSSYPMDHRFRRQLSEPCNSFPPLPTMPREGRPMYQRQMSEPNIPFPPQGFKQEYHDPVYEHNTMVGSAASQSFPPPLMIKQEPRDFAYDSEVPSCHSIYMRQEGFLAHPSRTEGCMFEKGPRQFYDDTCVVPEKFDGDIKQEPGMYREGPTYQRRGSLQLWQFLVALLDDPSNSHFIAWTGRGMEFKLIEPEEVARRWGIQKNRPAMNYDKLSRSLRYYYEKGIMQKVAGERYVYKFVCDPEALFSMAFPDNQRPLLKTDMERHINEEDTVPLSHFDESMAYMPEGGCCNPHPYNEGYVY
# Sequence of ELF4 (Q99607 whole entry): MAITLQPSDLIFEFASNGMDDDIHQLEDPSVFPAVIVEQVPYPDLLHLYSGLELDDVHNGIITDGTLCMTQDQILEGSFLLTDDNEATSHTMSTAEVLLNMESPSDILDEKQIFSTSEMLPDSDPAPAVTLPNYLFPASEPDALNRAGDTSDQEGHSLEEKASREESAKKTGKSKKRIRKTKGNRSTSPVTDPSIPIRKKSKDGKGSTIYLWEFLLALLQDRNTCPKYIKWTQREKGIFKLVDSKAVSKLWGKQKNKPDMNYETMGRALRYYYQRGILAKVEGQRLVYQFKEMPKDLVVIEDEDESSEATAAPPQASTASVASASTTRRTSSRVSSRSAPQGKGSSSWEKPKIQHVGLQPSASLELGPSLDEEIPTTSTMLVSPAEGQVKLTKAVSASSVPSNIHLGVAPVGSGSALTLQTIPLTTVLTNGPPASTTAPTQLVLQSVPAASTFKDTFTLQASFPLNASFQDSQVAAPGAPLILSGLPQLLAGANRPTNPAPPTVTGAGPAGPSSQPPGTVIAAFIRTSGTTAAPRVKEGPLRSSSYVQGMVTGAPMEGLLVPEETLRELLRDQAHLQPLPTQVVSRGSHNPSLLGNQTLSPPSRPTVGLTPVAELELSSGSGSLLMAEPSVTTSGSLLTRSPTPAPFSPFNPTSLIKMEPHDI
# Sequence of ELF1 (P32519 whole entry): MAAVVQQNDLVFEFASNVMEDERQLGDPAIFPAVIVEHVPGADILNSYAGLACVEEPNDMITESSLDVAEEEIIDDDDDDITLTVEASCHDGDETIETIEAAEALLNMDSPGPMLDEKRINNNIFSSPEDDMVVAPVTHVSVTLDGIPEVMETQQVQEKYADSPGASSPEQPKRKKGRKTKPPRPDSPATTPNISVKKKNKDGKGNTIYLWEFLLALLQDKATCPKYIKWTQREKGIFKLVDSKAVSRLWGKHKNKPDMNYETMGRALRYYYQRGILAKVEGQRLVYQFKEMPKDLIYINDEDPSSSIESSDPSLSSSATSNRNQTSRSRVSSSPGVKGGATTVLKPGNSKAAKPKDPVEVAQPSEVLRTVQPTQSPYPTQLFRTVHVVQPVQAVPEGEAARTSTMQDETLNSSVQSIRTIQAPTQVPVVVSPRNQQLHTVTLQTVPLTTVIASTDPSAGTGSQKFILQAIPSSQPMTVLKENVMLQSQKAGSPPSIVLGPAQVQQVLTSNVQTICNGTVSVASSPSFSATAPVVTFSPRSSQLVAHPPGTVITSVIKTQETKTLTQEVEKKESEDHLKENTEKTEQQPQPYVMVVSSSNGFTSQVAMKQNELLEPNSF
Sequence,binding signal (FLI1),binding signal (ELK1),binding signal (GABPA),binding signal (ERG),binding signal (ELF1),binding signal (EHF),binding signal (SPI1),binding signal (SPIB),binding signal (ELK3),binding signal (FEV),binding signal (ETV5),binding signal (SPIC),binding signal (ELF4),binding signal (ELK4),binding signal (ETV2),binding signal (ELF3),binding signal (ETV1)
CCGGCC,"1.27 fold enrichment (6-mer frequency, TF over GST control)","1.27 fold enrichment (6-mer frequency, TF over GST control)","1.13 fold enrichment (6-mer frequency, TF over GST control)","1.18 fold enrichment (6-mer frequency, TF over GST control)","1.16 fold enrichment (6-mer frequency, TF over GST control)","1.1 fold enrichment (6-mer frequency, TF over GST control)","1.04 fold enrichment (6-mer frequency, TF over GST control)","1.18 fold enrichment (6-mer frequency, TF over GST control)","1.33 fold enrichment (6-mer frequency, TF over GST control)","1.54 fold enrichment (6-mer frequency, TF over GST control)","1.17 fold enrichment (6-mer frequency, TF over GST control)","1.32 fold enrichment (6-mer frequency, TF over GST control)","1.08 fold enrichment (6-mer frequency, TF over GST control)","1.27 fold enrichment (6-mer frequency, TF over GST control)","1.22 fold enrichment (6-mer frequency, TF over GST control)","1.14 fold enrichment (6-mer frequency, TF over GST control)","1.27 fold enrichment (6-mer frequency, TF over GST control)"
ACCCCA,"1.05 fold enrichment (6-mer frequency, TF over GST control)","1.12 fold enrichment (6-mer frequency, TF over GST control)","1.15 fold enrichment (6-mer frequency, TF over GST control)","1.08 fold enrichment (6-mer frequency, TF over GST control)","1.11 fold enrichment (6-mer frequency, TF over GST control)","1.11 fold enrichment (6-mer frequency, TF over GST control)","1.08 fold enrichment (6-mer frequency, TF over GST control)","1.05 fold enrichment (6-mer frequency, TF over GST control)","1.02 fold enrichment (6-mer frequency, TF over GST control)","1.07 fold enrichment (6-mer frequency, TF over GST control)","1.05 fold enrichment (6-mer frequency, TF over GST control)","1.15 fold enrichment (6-mer frequency, TF over GST control)","1.12 fold enrichment (6-mer frequency, TF over GST control)","1.2 fold enrichment (6-mer frequency, TF over GST control)","1.04 fold enrichment (6-mer frequency, TF over GST control)","1.04 fold enrichment (6-mer frequency, TF over GST control)","1.06 fold enrichment (6-mer frequency, TF over GST control)"
CTGGTC,"1.11 fold enrichment (6-mer frequency, TF over GST control)","1.23 fold enrichment (6-mer frequency, TF over GST control)","1.25 fold enrichment (6-mer frequency, TF over GST control)","1.2 fold enrichment (6-mer frequency, TF over GST control)","1.15 fold enrichment (6-mer frequency, TF over GST control)","1.2 fold enrichment (6-mer frequency, TF over GST control)","1.13 fold enrichment (6-mer frequency, TF over GST control)","1.35 fold enrichment (6-mer frequency, TF over GST control)","1.09 fold enrichment (6-mer frequency, TF over GST control)","1.11 fold enrichment (6-mer frequency, TF over GST control)","1.22 fold enrichment (6-mer frequency, TF over GST control)","1.2 fold enrichment (6-mer frequency, TF over GST control)","1.16 fold enrichment (6-mer frequency, TF over GST control)","1.19 fold enrichment (6-mer frequency, TF over GST control)","1.27 fold enrichment (6-mer frequency, TF over GST control)","1.05 fold enrichment (6-mer frequency, TF over GST control)","1.07 fold enrichment (6-mer frequency, TF over GST control)"
